High-throughput results from PubChem.
A selection: hits, their analogues and other compounds. The true share with any hit is near 1.3%.
MCL1-BIM inh: disrupts human MCL1 binding to BIM-BH3 peptide | inhibition, % at 10.9 µM | actives 0.68% (n = 320,000) | GST-MCL1 / FITC-Bim-BH3 fluorescence polarization;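 active means inhibition above the mean inhibition of all tested compounds plus 3 SD, set per campaign, cut at about 40% in these data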;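 further: higher means more loss of mP so more displacement of Bim peptide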
MEX-5 binding: C. elegans MEX-5 TCR-2 RNA binding activity | actives 0.38% (n = 300,000) | activity score (negative = inhibition of binding), % at 10 µM | MEX-5/FITC-TCR2 RNA binding, fluorescence polarization; stronger effect = lower value;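 active means inhibition past about -25% in most replicates, and total fluorescence under double the plate's negative control median, limit read from the data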
GLD-1 TGE inh: GLD-1-TGE RNA interaction inhibition (C. elegans); purified GLD-1 + fluorescein TGE RNA, fluorescence polarization; inhibition, % at 5.96 µM; actives 0.44% (n = 320,000); AID 2280;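 active means percent inhibition above a per-plate cutoff, the plate mean of test compounds plus 3 SD, cut at about 30% in these data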
Target sequence (Q17339 whole entry, looked up): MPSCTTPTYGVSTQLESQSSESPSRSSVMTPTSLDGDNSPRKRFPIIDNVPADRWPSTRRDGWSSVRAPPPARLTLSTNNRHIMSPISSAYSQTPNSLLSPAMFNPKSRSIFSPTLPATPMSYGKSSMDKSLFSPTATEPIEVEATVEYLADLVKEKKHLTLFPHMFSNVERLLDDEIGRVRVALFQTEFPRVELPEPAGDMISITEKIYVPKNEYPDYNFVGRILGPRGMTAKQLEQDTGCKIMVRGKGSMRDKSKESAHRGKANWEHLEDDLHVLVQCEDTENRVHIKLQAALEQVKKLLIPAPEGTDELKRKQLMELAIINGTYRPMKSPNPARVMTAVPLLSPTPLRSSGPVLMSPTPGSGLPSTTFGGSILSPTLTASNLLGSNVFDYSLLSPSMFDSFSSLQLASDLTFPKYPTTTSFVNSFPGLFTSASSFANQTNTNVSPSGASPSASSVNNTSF
Bcl-xL primary: blocks human Bcl-xL binding to Bim BH3 peptide; actives 0.7% (n = 320,000); inhibition, % at 10.9 µM; GST-Bcl-xL / FITC-Bim BH3 peptide fluorescence polarization;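 active means inhibition above the mean of all tested compounds plus 3 SD, cutoff set per campaign, cut at about 30% in these data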;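 further: inhibitors lower millipolarization by displacing the labeled peptide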
EBV gp42 block: inhibitors of Epstein-Barr virus glycoprotein 42; Q1HVG2; Fluorescence polarization binding assay, mP read-out; inhibition, % (tested at 21.74 µM); actives 0.42% (n = 220,000); in the data active means inhibition above about 50%
Bcl-xL conf: counter-screen for MCL1 inhibitors: confirmation of human Bcl-xL inhibitors. actives 54% (n = 1,700). shares compounds with MCL1-BIM inh. inhibition, % at 10.9 µM. AID 2166. GST-Bcl-xL / FITC-Bim BH3 peptide FP binding;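 active means inhibition above a cutoff equal to the mean inhibition of all tested compounds plus 3 SD, cut at about 30% in these data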
MCL1 BIM confirm: MCL1-BIM-BH3 interaction inhibition, confirmation; shares compounds with MCL1-BIM inh; GST-MCL1 / FITC-Bim-BH3 fluorescence polarization; inhibition, % at 10.9 µM; AID 2168; actives 61% (n = 1,700);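 active means inhibition above the average of all tested compounds plus 3 SD, cut at about 40% in these data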
Of the large screens only hits and unclear results are named; the others gave an inactive call (follow-up assays come after a bar, where shown).

C=CCn1c(O)c(C(CC)=Nc2ccc(N(C)C)cc2)c(=O)[nH]c1=O	MCL1-BIM inh 45 | Bcl-xL conf inactive | MCL1 BIM confirm inactive
COC(=O)Cn1cc(/C=C2\C(=O)NC(=O)N(c3ccccc3)C2=O)c2ccccc21	MCL1-BIM inh 135, MEX-5 binding -43 (no result: EBV gp42 block) | Bcl-xL conf 73 | MCL1 BIM confirm 94
Cc1c(Br)c(=O)oc2cc(OCC(=O)N3C[C@H]4C[C@@H](C3)c3cccc(=O)n3C4)ccc12	none (no result: EBV gp42 block)
N#CC(C#N)=Cc1ccc(-c2ccccc2F)o1	MCL1-BIM inh 100, Bcl-xL primary 62, EBV gp42 block 101 (no result: MEX-5 binding) | Bcl-xL conf 123 | MCL1 BIM confirm 150
N/C(=N\N=C/c1ccc(-c2ccc(O)c(C(=O)O)c2)o1)N[N+](=O)[O-]	MCL1-BIM inh 80, MEX-5 binding -29 | Bcl-xL conf inactive | MCL1 BIM confirm 81
CCCCn1c(O)c(C(CC)=NCCc2ccccc2)c(=O)[nH]c1=O	none
CCCCn1c(O)c(C(=O)/C=C/c2c[nH]c3ccccc23)c(=O)[nH]c1=O	MCL1-BIM inh 85 | Bcl-xL conf inactive | MCL1 BIM confirm inactive
Cc1nn(Cc2ccccc2)c(Cl)c1C(=O)OCC(=O)NCC1CCCO1 (stereo not given)	none
C1CCC2CCCCC2C1 (stereo not given)	none (no result: MEX-5 binding, EBV gp42 block)
C[n+]1c(-c2ccccc2)c2cc(N)ccc2c2ccc(N)cc21	MCL1-BIM inh active, MEX-5 binding -90, GLD-1 TGE inh 136, Bcl-xL primary 155 (no result: EBV gp42 block) | Bcl-xL conf 189 | MCL1 BIM confirm active
COc1cc2c(cc1O)C[C@H]1c3c(cc(O)c(OC)c3-2)CCN1C	none (no result: MEX-5 binding, EBV gp42 block)
O=C1NC(=O)C(=C/C=C/c2coc3ccc(Br)cc3c2=O)C(=O)N1	MCL1-BIM inh 74, Bcl-xL primary 86 | Bcl-xL conf 92 | MCL1 BIM confirm 111
O=C1NC(=S)NC(=O)C1=Cc1ccc(Br)s1	MCL1-BIM inh 46 (no result: EBV gp42 block) | Bcl-xL conf inactive | MCL1 BIM confirm 53
CCCCC(=O)N/N=C/c1c(O)n(Cc2ccco2)c(=O)[nH]c1=O	none
NCCCCCC(=O)OC1N=C(c2ccccc2Cl)c2cc(Br)ccc2NC1=O (stereo not given)	none
O=C(O)c1cccc2c1NC(c1cccc([N+](=O)[O-])c1)C1CC(Sc3ccccc3[N+](=O)[O-])C(Cl)C21 (stereo not given)	none (no result: MCL1-BIM inh, GLD-1 TGE inh, Bcl-xL primary)
CN1CCc2nc(N)c(C#N)c(-c3ccccc3)c2C1	MCL1-BIM inh 69, GLD-1 TGE inh 46, Bcl-xL primary 61 | Bcl-xL conf inactive | MCL1 BIM confirm inactive
O=C(N/N=C/c1c(O)n(C2CCCCC2)c(=S)[nH]c1=O)c1ccccc1	none (no result: EBV gp42 block)
CCN(CC)C(=O)c1ccc2c(c1)C1C(Cl)C(Sc3ccccc3[N+](=O)[O-])CC1C(C(=O)O)N2 (stereo not given)	MCL1-BIM inh 95, MEX-5 binding -56, Bcl-xL primary 86 | Bcl-xL conf 34 | MCL1 BIM confirm inactive
CN1CCc2cc(O)cc3c2[C@H]1Cc1ccc(O)c(O)c1-3	MCL1-BIM inh 48, MEX-5 binding -85 (no result: EBV gp42 block) | Bcl-xL conf 54 | MCL1 BIM confirm 54
N=Cc1c(O)n(-c2cccc(Cl)c2)c(=O)[nH]c1=O	none
O=c1[nH]c(CN2CC=C(c3ccccc3)CC2)nc2scc(-c3ccccc3)c12	none
Cc1ccc2c(c1Cl)NC(C(=O)O)C1CC(Sc3ccccc3[N+](=O)[O-])C(Cl)C21 (stereo not given)	MCL1-BIM inh 59 | Bcl-xL conf inactive | MCL1 BIM confirm inactive
CN1C(=O)C(Cc2cccc3ccccc23)C(=O)N(C)C1=O	none
CN1C(=O)C(c2ccccc2)C(=O)N(C)C1=O	none (no result: EBV gp42 block)
Nc1ccccc1Cl	none (no result: MEX-5 binding, EBV gp42 block)
O=[N+]([O-])c1ccc(NCc2ccccc2)c2nonc12	MCL1-BIM inh 175, MEX-5 binding -36, GLD-1 TGE inh 198, Bcl-xL primary 147 | Bcl-xL conf 167 | MCL1 BIM confirm 197
